Results on 38 sequences are retold here after publication PMC3795721, “Screening for Protein-DNA Interactions by Automatable DNA-Protein Interaction ELISA”.

The target of this assay is AT4G31550 (Arabidopsis thaliana, UniProt Q9SV15 228-325). Kind of assay: DPI-ELISA; DPI-ELISA, streptavidin 384-well plate, 1-2 pmol biotinylated dsDNA per well, crude native E. coli extract, anti-His detection; buffer as in Brand et al. [46],; high values mean tight binding. The note with it: tags: C-terminal His (pET-DEST42); label: 5' biotin on forward strand; dsDNA, one strand shown.
Chain of AT4G31550 (Q9SV15 228-325): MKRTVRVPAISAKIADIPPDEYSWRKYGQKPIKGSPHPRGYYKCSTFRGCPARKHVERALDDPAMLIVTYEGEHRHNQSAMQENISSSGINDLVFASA
AAAAAATCCACGACTCAGCAGCTCTTAAAA returned a binding signal of 0.68 ± 0.0707 absorbance.
The result for AAAAAATCCATTCTTCGCGTTTATCCAAAA reads 0.53 ± 0.0849 absorbance; that for AAAAAATATCGGGCACGGTCTTGTCTAAAA, 0.585 ± 0.0495 absorbance; that for AAAAAAATTACGCGGGATCGCCAAAA, 0.6 ± 0.0566 absorbance.
Consider AAAAAAGGTAGTCACATTACGAGGGTAAAA, for which the binding signal turned out to be 0.555 ± 0.0354 absorbance.
The result for AAAAAATTGGTTCTCATTTCTACTTCAAAA reads 0.57 ± 0.127 absorbance.
AAAAAAGCTGTCACTGTAGTCGGTCCAAAA yielded a binding signal of 0.67 ± 0.0707 absorbance.
The result for AAAAAATTACGTTTGTATTTGTAAAA reads 0.555 ± 0.0636 absorbance.
The result for AAAAAAGATCTAGGCCTTGGGACTCAAAAA reads 0.415 ± 0.0636 absorbance.
The result for AAAAAATGTATTCGTGTCCACTCCATAAAA reads 0.53 ± 0.0707 absorbance; that for AAAAAAACTTTCTATTCTGGATAAGTAAAA, 0.625 ± 0.134 absorbance; that for AAAAAAACGCTCAAGTCTATCAGTAGAAAA, 0.74 ± 0.141 absorbance.
AAAAAAATCAGCCTGACTCTGGGCGTAAAA came in with a binding signal of 0.71 ± 0.141 absorbance.
To AAAAAACTTCTAGTTTATGCTTCCGTAAAA belongs 0.69 ± 0.141 absorbance; to AAAAAATAAATCGCGGCTACTGCTTCAAAA, 0.55 ± 0.141 absorbance; to AAAAAATTCCGGCTTGACGCTGCATAAAAA, 0.655 ± 0.106 absorbance.
To AAAAAAGTCTCACCTTTAGTCTTAATAAAA belongs 0.64 ± 0.0283 absorbance.
The result for AAAAAACCGGCACGATTTGGATATTCAAAA reads 0.64 ± 0.113 absorbance; that for AAAAAAATGATTGCCAATGCTCGCAAAAAA, 0.73 ± 0.156 absorbance.
Sequence AAAAAAGTCCGCCCTTAATTCATATTAAAA gave a binding signal of 1.37 ± 0.269 absorbance.
To AAAAAAGAAATACCAGAAACTATCATAAAA belongs 0.705 ± 0.219 absorbance; to AAAAAAAGGTTTGGGCTTCACGTTATAAAA, 0.725 ± 0.12 absorbance; to AAAAAAATATTTGAGCTAGGTTATCAAAAA, 0.57 ± 0.113 absorbance.
The result for AAAAAATGCAACGCTCCTTTCCCGCTAAAA reads 0.535 ± 0.106 absorbance.
On to AAAAAATATCTGATCCAATTTAGGTCAAAA, for which the binding signal was 1.5 ± 0.0212 absorbance.
To AAAAAATAGTGTGATTGGTATCCAGTAAAA belongs 0.645 ± 0.0495 absorbance; to AAAAAACAGGCCGATTCCGATCCCGGAAAA, 0.535 ± 0.0919 absorbance; to AAAAAAGATGATTAGTAATTGCGGAAAAAA, 0.75 ± 0.0849 absorbance.
The result for AAAAAAGTAGGTGCTGATGCTGGCCGAAAA reads 0.59 ± 0.0141 absorbance.
To AAAAAATTCTTTTTTCTTCAAGGTCTAAAA belongs 0.565 ± 0.0212 absorbance; to AAAAAAAGCTTCTATAGCTCCATGGAAAA, 0.515 ± 0.106 absorbance.
Consider AAAAAATAGTACCGCTAATGGCTGACAAAA, for which the binding signal is 0.605 ± 0.12 absorbance.
Regarding AAAAAAACGGGTTGTGAATGTGGAAGAAAA, the binding signal was found to be 0.575 ± 0.148 absorbance.
The result for AAAAAATGCAGACCTTCAGCTGGGTAAAAA reads 0.58 ± 0.0141 absorbance; that for AAAAAAGTGTTAGATTGTAGTTGATAAAA, 0.675 ± 0.106 absorbance.
To AAAAAACGCCGGACAATCAGGCGCTCAAAA belongs 0.625 ± 0.177 absorbance; to AAAAAAGGGCGAGCGCTGGATCCACAAAA, 0.505 ± 0.106 absorbance.
To AAAAAACTGGTGTATCTCCTCAATTAAAAA belongs 0.635 ± 0.0636 absorbance.
